# Values joined by “and” are separate entries in the source; they are usually repeats but may differ in a detail not shown here. Equal entries are not always repeated. The source holds several records for some structures; these can differ, active in one and inactive in another. Active and inactive are the calls of the source. How the source made its calls: active means hit-call score of the fitted dose curve at least 0.9, where 1 is the maximum; inactive means score below 0.9.
# Assays:
# [1] = ATG_NFI_CIS: Attagene CIS-FACTORIAL HepG2 Assay for human Nuclear Factor I (NFI) (AID 2282989); conditions: HepG2 cis-regulatory reporter, NFI response element transcription; actives raise or lower the signal
# Method in brief: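 Reporter transcription driven by endogenous transcription factors in HepG2 cells; 24 h treatment. Quantitation by labelled RT-PCR fragments on capillary electrophoresis, gain- or loss-of-signal relative to DMSO.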
# [2] = target: Myc proto-oncogene protein (Homo sapiens) (UniProt P01106); assay: ATG_Myc_CIS: Attagene CIS-FACTORIAL HepG2 Assay for human Myelocytomatosis (Myc) Proto-Oncogene Transcription Factor (AID 2282990); conditions: HepG2, Attagene cis-reporter transcription factor activity; actives raise or lower the signal
# Method in brief: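 Fluorescence intensity of reporter-specific cDNA fragments, separated by capillary electrophoresis, gives the signal. Transfected HepG2 cells carrying cis-promoter reporter constructs are incubated with compound for 24 h; DMSO serves as baseline.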
# [3] = ATG_NF_kB_CIS: Attagene CIS-FACTORIAL HepG2 Assay for human Nuclear Factor Kappa B (NF-kB) (AID 2282991); conditions: HepG2 Attagene cis-factorial NF-kB reporter mRNA; actives raise or lower the signal
# Method in brief: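 DMSO served as negative control and baseline for bidirectional curve fitting. Transiently transfected HepG2 cells were dosed for 24 h, then reporter transcripts were measured by RT-PCR with capillary electrophoresis detection.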
# [4] = ATG_NRF2_ARE_CIS: Attagene CIS-FACTORIAL HepG2 Assay for human Nuclear Factor Erythroid 2 Related Factor 2 (NFR2) response to Antioxidant Response Elements (ARE) (AID 2282992); conditions: HepG2 Attagene ARE/NRF2 reporter, transcription factor activity; actives raise or lower the signal;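 on AC50: reporter mRNA level measured by RT-PCR and capillary electrophoresis fluorescence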
# Method in brief: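 Cis-factorial assay: transfected HepG2 reporter library, 24 h dosing, mRNA readout via RT-PCR/CE; DMSO-referenced bidirectional analysis.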
# [5] = ATG_Oct_MLP_CIS: Attagene CIS-FACTORIAL HepG2 Assay for human Octamer-Binding Transcription Factor (Oct) (AID 2282993); conditions: HepG2 Attagene cis-factorial Oct reporter, mRNA; actives raise or lower the signal
# Method in brief: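 Transfected HepG2 cells, 24 h treatment. Reporter mRNA quantified by RT-PCR–capillary electrophoresis; bidirectional fitting against DMSO.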
# [6] = target: Cellular tumor antigen p53 (Homo sapiens) (UniProt P04637); assay: ATG_p53_CIS: Attagene CIS-FACTORIAL HepG2 Assay for human p53 Transcription Factor (AID 2282994); conditions: HepG2 p53 cis-element reporter, Attagene mRNA; actives raise or lower the signal
# Method in brief: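 Using HepG2 hepatoma cells carrying cis-acting multiplexed reporters, mRNA induction is detected after a 24 h exposure. Gain- and loss-of-signal responses are fitted relative to DMSO-treated cells.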
# [7] = BSK_3C_TissueFactor: BioMAP Diversity Plus: 3C Assay for Tissue Factor Biomarker Activity (AID 2282997); conditions: BioMAP 3C HUVEC, tissue factor biomarker readout; actives raise or lower the signal
# Method in brief: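 Dosing of human umbilical vein endothelial cells preceded a 24 h incubation. Tissue Factor was then read by ELISA, with increases and decreases both scored relative to DMSO controls.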
# [8] = BSK_3C_uPAR: BioMAP Diversity Plus: 3C Assay for Urokinase-type plasminogen activator receptor (uPAR) Biomarker Activity (AID 2282998); conditions: BioMAP 3C HUVEC, uPAR biomarker ELISA; actives raise or lower the signal
# Method in brief: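 Readout: ELISA for surface uPAR. System: human umbilical vein endothelial primary cells, 24 h after chemical exposure. Analysis: bidirectional fit, DMSO baseline.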
# [9] = BSK_4H_Eotaxin3: BioMAP Diversity Plus: 4H Assay for Eotaxin 3 Biomarker Activity (AID 2283000); conditions: primary human endothelial cells (HUVEC); actives raise or lower the signal;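 on outcome: CCL26 protein level quantified by ELISA in parallel with SRB cytotoxicity check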
# Method in brief: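 Human umbilical vein endothelial cells (BSK_4H system) dosed with test chemical; Eotaxin-3 (CCL26) measured by ELISA 24 h after dosing. Bidirectional curve fitting relative to DMSO negative control as baseline.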
# [10] = BSK_3C_VCAM1: BioMAP Diversity Plus: 3C Assay for Vascular cell adhesion molecule 1 (VCAM1) Biomarker Activity (AID 2282999); conditions: BioMAP 3C HUVEC, VCAM1 ELISA, cytokine-stimulated; actives raise or lower the signal
# Method in brief: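 Human umbilical vein endothelial cells (3C system), biomarker read by ELISA 24 h after dosing; bidirectional fit against DMSO baseline. Cytotoxicity tracked by SRB total-protein staining in parallel cultures at biomarker time.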
# Myc proto-oncogene protein (Homo sapiens), sequence (P01106 whole entry, looked up, the tested form may be a part): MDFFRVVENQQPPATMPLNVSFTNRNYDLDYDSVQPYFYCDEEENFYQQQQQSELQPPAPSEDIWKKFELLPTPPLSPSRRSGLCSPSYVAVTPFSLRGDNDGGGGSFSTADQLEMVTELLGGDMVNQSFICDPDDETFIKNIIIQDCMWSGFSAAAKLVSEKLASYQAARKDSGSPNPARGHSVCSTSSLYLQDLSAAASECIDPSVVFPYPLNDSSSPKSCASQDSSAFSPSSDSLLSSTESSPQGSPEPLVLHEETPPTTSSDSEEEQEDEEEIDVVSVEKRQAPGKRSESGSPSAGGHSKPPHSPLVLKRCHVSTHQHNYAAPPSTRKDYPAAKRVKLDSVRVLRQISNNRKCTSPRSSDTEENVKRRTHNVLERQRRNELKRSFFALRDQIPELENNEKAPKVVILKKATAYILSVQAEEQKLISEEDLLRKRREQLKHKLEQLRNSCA
# Cellular tumor antigen p53 (Homo sapiens), sequence (P04637 whole entry, looked up): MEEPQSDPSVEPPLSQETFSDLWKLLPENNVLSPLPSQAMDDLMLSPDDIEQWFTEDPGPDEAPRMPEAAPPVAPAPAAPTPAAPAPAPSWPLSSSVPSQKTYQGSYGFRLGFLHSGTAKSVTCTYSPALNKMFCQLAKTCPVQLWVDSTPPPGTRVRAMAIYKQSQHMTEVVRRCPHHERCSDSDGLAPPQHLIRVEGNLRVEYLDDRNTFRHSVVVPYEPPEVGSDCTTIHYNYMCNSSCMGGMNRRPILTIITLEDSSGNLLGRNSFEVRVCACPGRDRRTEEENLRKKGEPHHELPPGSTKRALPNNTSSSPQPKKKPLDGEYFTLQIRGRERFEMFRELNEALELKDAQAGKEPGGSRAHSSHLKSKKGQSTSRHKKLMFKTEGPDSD
structure (smiles),measurement,setting,value
CCC(=O)C=Cc1ccc(OC)cc1,outcome,[1],inactive
same,outcome,[2],inactive
same,AC50,[3],100 µM (active)
same,AC50,[4],27.1 µM (active)
same,outcome,[5],inactive
same,outcome,[6],inactive
CCCCCCCC(OC)OC,outcome,[1],inactive
same,outcome,[2],inactive
same,outcome,[3],inactive
same,outcome,[4],inactive
same,outcome,[5],inactive
same,outcome,[6],inactive
NC(=NCCCCCCN=C(N)/N=C(\N)Nc1ccc(Cl)cc1)/N=C(\N)Nc1ccc(Cl)cc1,outcome,[1],inactive
same,AC50,[2],90.5 µM (active) and 24.6 µM (active)
same,outcome,[2],inactive
same,AC50,[4],2.26 µM (active)
same,outcome,[4],inactive
same,AC50,[5],23.5 µM (active)
same,outcome,[5],inactive
same,AC50,[6],8.29 µM (active) and 8.25 µM (active)
same,outcome,[6],inactive
same,AC50,[7],4.88 µM (active)
same,AC50,[8],2.61 µM (active)
same,AC50,[9],5.53 µM (active)
CC(O)COc1ccccc1 (centres undefined),outcome,[1],inactive
same,outcome,[2],inactive
same,outcome,[3],inactive
same,outcome,[4],inactive
same,outcome,[5],inactive
same,outcome,[6],inactive
O=S(=O)(O)c1ccccc1,outcome,[1],inactive
same,outcome,[2],inactive
same,outcome,[3],inactive
same,outcome,[4],inactive
same,outcome,[5],inactive
CCCC=O,outcome,[1],inactive
same,outcome,[2],inactive
same,outcome,[3],inactive
same,outcome,[4],inactive
same,outcome,[5],inactive
same,outcome,[6],inactive
CCCCCCCCCCCC[N+](C)(C)CCCCCCCCCCCC,outcome,[1],inactive
same,AC50,[2],100 µM (active)
same,outcome,[3],inactive
same,AC50,[4],10.4 µM (active)
same,AC50,[5],5.23 µM (active)
same,AC50,[6],10.4 µM (active)
CN(C)c1ccc(C(=C2C=CC(=[N+](C)C)C=C2)c2ccccc2)cc1,AC50,[1],5.55 µM (active)
same,outcome,[1],inactive
same,outcome,[2],inactive
same,AC50,[3],933 nM (active) and 1.85 µM (active)
same,AC50,[4],474 nM (active) and 475 nM (active)
same,AC50,[5],2.27 µM (active)
same,outcome,[5],inactive
same,AC50,[6],1.61 µM (active) and 2.64 µM (active)
same,AC50,[7],0.0152 µM (active)
same,AC50,[8],0.0141 µM (active)
same,AC50,[10],0.0273 µM (active)
same,AC50,[9],0.0082 µM (active)
CCO[Si](C)(C)OCC,outcome,[1],inactive
same,outcome,[2],inactive
same,outcome,[3],inactive
same,outcome,[4],inactive
same,outcome,[5],inactive
same,outcome,[6],inactive
O=C1c2ccccc2C(=O)c2c(O)c(O)cc(O)c21,outcome,[1],inactive
same,outcome,[2],inactive
same,AC50,[3],32.4 µM (active)
same,AC50,[4],5.36 µM (active)
same,outcome,[5],inactive
same,outcome,[6],inactive
Cc1ccc(N=Nc2c(O)ccc3ccccc23)c(C)c1,outcome,[1],inactive
same,outcome,[2],inactive
same,outcome,[3],inactive
same,AC50,[4],1.86 µM (active)
same,outcome,[5],inactive
same,outcome,[6],inactive
same,AC50,[7],1.97 µM (active)
same,outcome,[8],inactive
same,outcome,[10],inactive
same,AC50,[9],3.39 µM (active)
CC(C)CCOCCC(C)C,outcome,[1],inactive
same,outcome,[2],inactive
same,outcome,[3],inactive
same,outcome,[4],inactive
same,outcome,[5],inactive
same,outcome,[6],inactive
CCCCCCCCCCCCCCCCCC[N+](C)(C)Cc1ccccc1,outcome,[1],inactive
same,outcome,[2],inactive
same,outcome,[3],inactive
same,AC50,[4],12.6 µM (active)
same,AC50,[5],3.19 µM (active)
same,outcome,[6],inactive
same,AC50,[7],1.17 µM (active)
same,AC50,[8],0.35 µM (active)
same,AC50,[10],1.91 µM (active)
same,AC50,[9],2.84 µM (active)
COCC1CCC(CO)CC1 (centres undefined),outcome,[1],inactive
same,outcome,[2],inactive
same,outcome,[3],inactive
same,outcome,[4],inactive
same,outcome,[5],inactive
same,outcome,[6],inactive
O=C(C=C(O)C(F)(F)F)C(F)(F)F,outcome,[1],inactive
same,outcome,[2],inactive
same,outcome,[3],inactive
same,outcome,[4],inactive
same,outcome,[5],inactive
same,outcome,[6],inactive
CC(C)(O)C(=O)c1ccccc1,outcome,[1],inactive
same,outcome,[2],inactive
same,outcome,[3],inactive
same,outcome,[4],inactive
same,outcome,[5],inactive
same,outcome,[6],inactive
C=COC(=O)C(C)(C)CCCCCC,outcome,[1],inactive
same,outcome,[2],inactive
same,outcome,[3],inactive
same,AC50,[4],142 µM (active)
same,outcome,[5],inactive
same,outcome,[6],inactive
same,AC50,[7],29.9 µM (active)
same,AC50,[8],31.3 µM (active)
same,AC50,[10],34.4 µM (active)
same,AC50,[9],30.3 µM (active)
C=Cc1ccc(O)c(OC)c1,outcome,[1],inactive
same,outcome,[2],inactive
same,outcome,[3],inactive
same,AC50,[4],6.89 µM (active)
same,outcome,[5],inactive
same,outcome,[6],inactive
C[C@]12CC[C@@H]3c4ccc(O)cc4CC[C@H]3[C@@H]1CC[C@@H]2OC(=O)CCC1CCCC1,AC50,[1],100 µM (active)
same,outcome,[2],inactive
same,outcome,[3],inactive
same,AC50,[4],21.5 µM (active)
same,outcome,[5],inactive
same,outcome,[6],inactive
OCC(F)(F)C(F)(F)C(F)(F)C(F)(F)C(F)(F)C(F)(F)C(F)(F)C(F)(F)C(F)(F)C(F)(F)C(F)(F)F,outcome,[1],inactive
same,outcome,[2],inactive
same,outcome,[3],inactive
same,AC50,[4],55.4 µM (active)
same,outcome,[5],inactive
same,outcome,[6],inactive
same,outcome,[7],inactive
same,outcome,[8],inactive
same,outcome,[10],inactive
same,outcome,[9],inactive
c1ccc(CNc2ncnc3c2ncn3C2CCCCO2)cc1 (centres undefined),outcome,[1],inactive
same,outcome,[2],inactive
same,outcome,[3],inactive
same,AC50,[4],19.8 µM (active)
same,outcome,[5],inactive
same,outcome,[6],inactive
O=C1C=CC(=O)N1c1cccc(N2C(=O)C=CC2=O)c1,outcome,[1],inactive
same,outcome,[2],inactive
same,outcome,[3],inactive
same,outcome,[4],inactive
same,outcome,[5],inactive
same,outcome,[6],inactive
CCCCCCC(C)(C)C(=O)O,outcome,[1],inactive
same,outcome,[2],inactive
same,outcome,[3],inactive
same,AC50,[4],117 µM (active)
same,outcome,[5],inactive
same,outcome,[6],inactive
C=CC(F)(F)C(F)(F)C(F)(F)C(F)(F)F,outcome,[1],inactive
same,outcome,[2],inactive
same,outcome,[3],inactive
same,outcome,[4],inactive
same,outcome,[5],inactive
same,outcome,[6],inactive
COC(O)c1ccccc1 (centres undefined),outcome,[1],inactive
same,outcome,[2],inactive
same,outcome,[3],inactive
same,outcome,[4],inactive
same,outcome,[5],inactive
same,outcome,[6],inactive
CCCCc1ccc2ccccc2c1S(=O)(=O)O,outcome,[1],inactive
same,outcome,[2],inactive
same,outcome,[3],inactive
same,AC50,[4],8.84 µM (active)
same,outcome,[5],inactive
same,outcome,[6],inactive
CCCCCCCCC(C)=O,outcome,[1],inactive
same,outcome,[2],inactive
same,outcome,[3],inactive
same,outcome,[4],inactive
same,outcome,[5],inactive
same,outcome,[6],inactive

# — PubChem BioAssay (EPA / NIEHS)
